# Test results reported in PubChem BioAssay (EPA / NIEHS).
# Several values for one entry are separate records, joined by “and”; a condition that tells them apart may be missing. Equal values may be shown once. Results filed as inconclusive are left out. Some structures have more than one record in an assay (separate samples or runs), and their calls can disagree. Activity calls are given as the source filed them. How the source made its calls: active means hit-call score of the fitted dose curve at least 0.9, where 1 is the maximum; inconclusive means response in the unintended direction; inactive means score below 0.9.
# Assays:
# [1] = biological target: human Neurotensin Receptor (NTS), NTSR1 (gene 4923) (UniProt P30989); assay: NVS_GPCR_hNTS: NovaScreen (NVS) G Protein-Coupled Receptor Assay for human Neurotensin Receptor (NTS) (AID 2283279)
# How it was run: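 Radioligand displacement on human NTSR1 protein from CHO cells, cell-free, 1 h, filter-based scintillation counting. Primary screen at 25 uM in duplicate; hits rerun in concentration-response up to 50 uM.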
# [2] = biological target: mouse Cholecystokinin, CCK2 Receptor (CCKB), Cckbr (gene 12426) (UniProt P56481); assay: NVS_GPCR_mCKKBCentral: NovaScreen (NVS) G Protein-Coupled Receptor Assay for mouse Cholecystokinin, CCK2 Receptor (CCKB) (AID 2283293)
# How it was run: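 Radioligand displacement binding on mouse forebrain membranes, 2 h exposure, filter-based scintillation counting. Primary screen in duplicate at 25 uM; actives (e.g. ≥30% inhibition) retested in concentration-response up to 50 uM; loss of binding signal relative to DMSO.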
# [3] = biological target: rat Adrenergic, Alpha 1, Non-selective Receptor (Adra1), Adra1a (gene 29412) (UniProt P43140); assay: NVS_GPCR_rAdra1_NonSelective: NovaScreen (NVS) G Protein-Coupled Receptor Assay for rat Adrenergic, Alpha 1, Non-selective Receptor (Adra1) (AID 2283289)
# How it was run: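 Rat forebrain membranes; radioligand displacement read by filter-based scintillation counting 1 h after dosing. Primary screen in duplicate at 25 uM; hits (e.g. ≥30% inhibition) rerun as concentration–response to 50 uM max. Fitted versus DMSO.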
# [4] = tested on: rabbit Platelet Activating Factor Receptor (PAF), gene 100354046; assay: NVS_GPCR_rabPAF: NovaScreen (NVS) G Protein-Coupled Receptor Assay for rabbit Platelet Activating Factor Receptor (PAF) (AID 2283287)
# How it was run: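 Rabbit platelet membrane preparation; radioligand displacement read by filter-based scintillation counting 1 h after dosing, loss of signal versus DMSO. Primary screen in duplicate at 25 uM, actives followed up in concentration series.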
# [5] = biological target: human Opioid Receptor Mu (Opiate Mu), OPRM1 (gene 4988) (UniProt P35372); assay: NVS_GPCR_hOpiate_mu: NovaScreen (NVS) G Protein-Coupled Receptor Assay for human Opioid Receptor Mu (Opiate Mu) (AID 2283290);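 further: hits lower bound tracer signal versus DMSO meaning displacement of the ligand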
# How it was run: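 Radioligand displacement binding on membranes from CHO cells expressing the receptor, 2.5 h after dosing, filter-based scintillation counting; loss of signal vs DMSO baseline. Screened in duplicate at 25 uM, actives then run in concentration series.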
# [6] = biological target: rat Adrenergic Receptor, Beta (Adrb), Non-selective Binding, Adrb1 (gene 24925) (UniProt P18090); assay: NVS_GPCR_rAdrb_NonSelective: NovaScreen (NVS) G Protein-Coupled Receptor Assay for rat Adrenergic Receptor, Beta (Adrb), Non-selective Binding (AID 2283298)
# How it was run: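 Non-selective beta-adrenergic radioligand binding in rat cortical membranes, 1 h incubation, filter-based scintillation read-out. Primary screen 25 uM in duplicate; hits retested in concentration-response up to 50 uM, DMSO baseline.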
# [7] = biological target: mouse Cholecystokinin, CCK1 Receptor (CCKA), Cckar (gene 12425) (UniProt O08786); assay: NVS_GPCR_mCCKAPeripheral: NovaScreen (NVS) G Protein-Coupled Receptor Assay for mouse Cholecystokinin, CCK1 Receptor (CCKA) (AID 2283285)
# How it was run: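 Radioligand competitive displacement on mouse pancreatic membranes, 2 h incubation; filter-based scintillation counting, loss of signal versus DMSO. Single-concentration screen at 25 uM in duplicate, actives retested in concentration-response up to 50 uM.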
# [8] = biological target: rat Serotonin, 5-Hydroxytryptamine Receptor (5HT), Non-Selective Binding, Htr1a (gene 24473) (UniProt P19327); assay: NVS_GPCR_r5HT_NonSelective: NovaScreen (NVS) G Protein-Coupled Receptor Assay for rat Serotonin, 5-Hydroxytryptamine Receptor (5HT), Non-Selective Binding (AID 2283295)
# How it was run: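 Radioligand displacement on rat cortical membranes, 1 h incubation, filter-based scintillation counting. Primary duplicates at 25 uM, actives retested in concentration series; loss of signal fitted against DMSO as baseline.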
# [9] = tested on: guinea pig Atrionatriuretic Peptide Receptor A (ANPA), gene 100135578; assay: NVS_GPCR_gANPA: NovaScreen (NVS) G Protein-Coupled Receptor Assay for guinea pig Atrionatriuretic Peptide Receptor A (ANPA) (AID 2283291)
# How it was run: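 Radioligand binding to guinea pig cerebellar membranes was measured after 1 h by filter-based scintillation counting. Chemicals were tested in duplicate at 25 uM, with hits run in concentration-response to a maximum of 50 uM. Binding loss was fitted against DMSO.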
# [10] = tested on: rat Adrenergic, Alpha 1B Receptor (Adra1B), gene 24173; assay: NVS_GPCR_rAdra1B: NovaScreen (NVS) G Protein-Coupled Receptor Assay for rat Adrenergic, Alpha 1B Receptor (Adra1B) (AID 2283297)
# How it was run: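 Rat liver membranes, radioligand displacement with filter-based scintillation detection, 1 h incubation. Primary screen in duplicate at 25 uM; actives retested in concentration series; activity relative to DMSO.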
# [11] = biological target: human Opioid Receptor Delta 1 (Opiate D1), OPRD1 (gene 4985) (UniProt P41143); assay: NVS_GPCR_hOpiate_D1: NovaScreen (NVS) G Protein-Coupled Receptor Assay for human Opioid Receptor Delta 1 (Opiate D1) (AID 2283280)
# How it was run: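 Radioligand displacement on membranes from CHO cells expressing the receptor, read by filter scintillation counting 1 h after dosing. Duplicate single-point screen at 25 uM, then concentration series for actives; loss of signal versus DMSO.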
# [12] = biological target: guinea pig Bradykinin Receptor B2 (BK2), BDKRB2 (gene 100135486) (UniProt O70526); assay: NVS_GPCR_gBK2: NovaScreen (NVS) G Protein-Coupled Receptor Assay for guinea pig Bradykinin Receptor B2 (BK2) (AID 2283292)
# How it was run: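 Radioligand displacement on guinea pig ileum membranes for 1 h, read by filter-based scintillation counting; loss of signal relative to DMSO. Compounds were screened in duplicate at 25 uM, and those passing the threshold were retested in concentration-response up to 50 uM.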
# [13] = biological target: guinea pig Serotonin, 5-Hydroxytryptamine Receptor 4 (5HT4), HTR4 (gene 100135548) (UniProt O70528); assay: NVS_GPCR_g5HT4: NovaScreen (NVS) G Protein-Coupled Receptor Assay for guinea pig Serotonin, 5-Hydroxytryptamine Receptor 4 (5HT4) (AID 2283294)
# How it was run: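 Guinea pig striatal membranes; radioligand competitive displacement, filtration and scintillation counting after 1 h. Primary screen in duplicate at 25 uM; actives then tested in concentration series; loss of binding signal fitted relative to DMSO.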
# [14] = biological target: rat Serotonin, 5-Hydroxytryptamine Receptor 1 (5HT1), Non-Selective Binding, Htr1a (gene 24473) (UniProt P19327); assay: NVS_GPCR_r5HT1_NonSelective: NovaScreen (NVS) G Protein-Coupled Receptor Assay for rat Serotonin, 5-Hydroxytryptamine Receptor 1 (5HT1), Non-Selective Binding (AID 2283286)
# How it was run: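 Rat cortical membranes, radioligand displacement, 1 h incubation, read by filter scintillation. Primary screen in duplicate at 25 uM. Hits (e.g. ≥30% inhibition) went to concentration-response up to 50 uM, fitted as loss of binding versus DMSO.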
# [15] = biological target: rat Adrenergic Receptor, Alpha 2 (Adra2), Non-selective Binding, Adra2a (gene 25083) (UniProt P22909); assay: NVS_GPCR_rAdra2_NonSelective: NovaScreen (NVS) G Protein-Coupled Receptor Assay for rat Adrenergic Receptor, Alpha 2 (Adra2), Non-selective Binding (AID 2283299)
# How it was run: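 Rat cortical membranes, radioligand competitive displacement read by filter-based scintillation counting 1.25 hours after dosing. Primary screen in duplicate at 25 uM; actives followed up in concentration series.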
# Sequence of rat Adrenergic, Alpha 1, Non-selective Receptor (Adra1), Adra1a (gene 29412) (P43140 whole entry, looked up): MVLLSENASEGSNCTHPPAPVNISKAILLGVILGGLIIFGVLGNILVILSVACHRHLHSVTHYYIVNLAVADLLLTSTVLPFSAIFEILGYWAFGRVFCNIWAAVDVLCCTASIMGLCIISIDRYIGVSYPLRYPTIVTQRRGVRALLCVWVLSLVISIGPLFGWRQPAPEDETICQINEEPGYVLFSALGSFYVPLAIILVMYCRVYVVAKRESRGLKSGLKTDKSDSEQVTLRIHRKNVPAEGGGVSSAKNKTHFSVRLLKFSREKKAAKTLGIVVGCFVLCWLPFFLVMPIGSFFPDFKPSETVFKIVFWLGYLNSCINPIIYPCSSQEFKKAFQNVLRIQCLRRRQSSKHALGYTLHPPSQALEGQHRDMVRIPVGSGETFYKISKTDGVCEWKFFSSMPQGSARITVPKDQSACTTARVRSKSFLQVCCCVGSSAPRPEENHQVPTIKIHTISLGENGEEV
# Sequence of guinea pig Serotonin, 5-Hydroxytryptamine Receptor 4 (5HT4), HTR4 (gene 100135548) (O70528 whole entry, looked up): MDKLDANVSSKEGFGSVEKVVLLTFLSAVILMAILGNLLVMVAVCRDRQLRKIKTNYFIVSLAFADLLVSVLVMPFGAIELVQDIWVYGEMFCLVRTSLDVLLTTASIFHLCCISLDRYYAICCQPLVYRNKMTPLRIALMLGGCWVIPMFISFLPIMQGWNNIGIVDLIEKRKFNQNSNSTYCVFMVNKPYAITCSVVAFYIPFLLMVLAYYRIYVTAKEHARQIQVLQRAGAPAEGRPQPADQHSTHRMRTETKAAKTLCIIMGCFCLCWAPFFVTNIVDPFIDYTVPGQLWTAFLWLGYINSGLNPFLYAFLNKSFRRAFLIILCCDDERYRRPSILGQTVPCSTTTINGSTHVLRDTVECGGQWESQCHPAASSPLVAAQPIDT
# Sequence of rat Serotonin, 5-Hydroxytryptamine Receptor (5HT), Non-Selective Binding, Htr1a (gene 24473) (P19327 whole entry, looked up): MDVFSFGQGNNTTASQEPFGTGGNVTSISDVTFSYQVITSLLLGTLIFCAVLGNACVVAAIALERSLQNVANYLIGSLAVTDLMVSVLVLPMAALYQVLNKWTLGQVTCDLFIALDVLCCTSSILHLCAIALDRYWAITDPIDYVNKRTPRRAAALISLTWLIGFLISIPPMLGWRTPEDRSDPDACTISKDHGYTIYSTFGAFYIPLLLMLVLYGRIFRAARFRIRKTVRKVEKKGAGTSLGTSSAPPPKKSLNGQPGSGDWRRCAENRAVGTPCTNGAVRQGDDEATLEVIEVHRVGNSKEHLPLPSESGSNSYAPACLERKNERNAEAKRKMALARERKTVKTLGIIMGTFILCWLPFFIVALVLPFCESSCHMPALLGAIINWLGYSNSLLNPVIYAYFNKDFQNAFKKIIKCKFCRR
# Sequence of human Opioid Receptor Mu (Opiate Mu), OPRM1 (gene 4988) (P35372 whole entry, looked up): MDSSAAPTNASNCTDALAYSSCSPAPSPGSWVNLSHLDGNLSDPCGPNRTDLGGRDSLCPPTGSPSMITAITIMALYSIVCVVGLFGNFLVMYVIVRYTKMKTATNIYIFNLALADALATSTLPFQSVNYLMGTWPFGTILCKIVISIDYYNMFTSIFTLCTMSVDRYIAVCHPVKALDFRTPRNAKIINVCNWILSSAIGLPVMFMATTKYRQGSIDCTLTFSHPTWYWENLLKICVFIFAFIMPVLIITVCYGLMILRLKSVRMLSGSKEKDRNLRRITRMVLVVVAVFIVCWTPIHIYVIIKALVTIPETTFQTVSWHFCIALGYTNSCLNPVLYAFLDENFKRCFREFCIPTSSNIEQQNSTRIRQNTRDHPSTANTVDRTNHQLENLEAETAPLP
# Sequence of human Neurotensin Receptor (NTS), NTSR1 (gene 4923) (P30989 whole entry, looked up): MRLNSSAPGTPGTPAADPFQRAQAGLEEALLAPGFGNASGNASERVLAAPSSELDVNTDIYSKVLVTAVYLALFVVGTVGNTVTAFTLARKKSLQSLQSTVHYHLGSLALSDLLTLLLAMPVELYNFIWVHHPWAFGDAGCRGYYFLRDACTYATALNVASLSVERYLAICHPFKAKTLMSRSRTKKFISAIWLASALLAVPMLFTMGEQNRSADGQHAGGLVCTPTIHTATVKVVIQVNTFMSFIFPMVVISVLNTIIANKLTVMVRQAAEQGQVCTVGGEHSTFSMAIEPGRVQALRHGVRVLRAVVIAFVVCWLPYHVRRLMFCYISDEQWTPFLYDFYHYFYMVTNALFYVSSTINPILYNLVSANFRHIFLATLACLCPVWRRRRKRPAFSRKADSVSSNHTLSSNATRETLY
# Sequence of human Opioid Receptor Delta 1 (Opiate D1), OPRD1 (gene 4985) (P41143 whole entry, looked up): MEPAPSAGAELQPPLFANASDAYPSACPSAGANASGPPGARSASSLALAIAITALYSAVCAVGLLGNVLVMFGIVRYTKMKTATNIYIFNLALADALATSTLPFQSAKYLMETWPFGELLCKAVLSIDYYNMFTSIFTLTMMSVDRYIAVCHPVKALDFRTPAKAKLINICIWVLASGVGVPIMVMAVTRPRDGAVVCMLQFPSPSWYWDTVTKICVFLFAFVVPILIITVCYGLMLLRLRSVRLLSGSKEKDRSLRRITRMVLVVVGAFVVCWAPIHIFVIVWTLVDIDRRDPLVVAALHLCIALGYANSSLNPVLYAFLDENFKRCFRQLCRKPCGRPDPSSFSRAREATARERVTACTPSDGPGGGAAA
# Sequence of mouse Cholecystokinin, CCK1 Receptor (CCKA), Cckar (gene 12425) (O08786 whole entry, looked up): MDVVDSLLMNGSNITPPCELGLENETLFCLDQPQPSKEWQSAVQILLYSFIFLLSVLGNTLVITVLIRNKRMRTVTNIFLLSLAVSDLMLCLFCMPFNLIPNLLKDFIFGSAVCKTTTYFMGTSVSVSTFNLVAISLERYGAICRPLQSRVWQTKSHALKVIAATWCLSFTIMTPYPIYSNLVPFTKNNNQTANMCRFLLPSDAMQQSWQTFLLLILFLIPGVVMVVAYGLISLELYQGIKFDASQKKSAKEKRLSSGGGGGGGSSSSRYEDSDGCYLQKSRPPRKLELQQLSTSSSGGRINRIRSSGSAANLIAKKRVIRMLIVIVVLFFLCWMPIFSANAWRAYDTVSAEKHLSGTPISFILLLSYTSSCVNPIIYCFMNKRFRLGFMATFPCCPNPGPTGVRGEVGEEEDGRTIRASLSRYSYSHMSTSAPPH
# Sequence of rat Serotonin, 5-Hydroxytryptamine Receptor 1 (5HT1), Non-Selective Binding, Htr1a (gene 24473) (P19327 whole entry, looked up): as the sequence (P19327 whole entry, looked up) above
# Sequence of guinea pig Bradykinin Receptor B2 (BK2), BDKRB2 (gene 100135486) (O70526 whole entry, looked up): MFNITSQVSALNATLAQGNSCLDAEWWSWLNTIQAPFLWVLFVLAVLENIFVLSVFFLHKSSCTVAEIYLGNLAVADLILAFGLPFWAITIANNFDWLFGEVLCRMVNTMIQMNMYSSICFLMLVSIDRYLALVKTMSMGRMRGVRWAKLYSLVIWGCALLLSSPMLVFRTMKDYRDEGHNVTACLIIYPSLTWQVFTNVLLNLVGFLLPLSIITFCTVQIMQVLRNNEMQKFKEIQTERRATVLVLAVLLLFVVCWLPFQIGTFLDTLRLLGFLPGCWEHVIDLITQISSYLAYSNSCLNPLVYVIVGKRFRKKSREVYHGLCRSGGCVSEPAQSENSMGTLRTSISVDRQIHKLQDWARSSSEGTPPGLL
# Sequence of rat Adrenergic Receptor, Alpha 2 (Adra2), Non-selective Binding, Adra2a (gene 25083) (P22909 whole entry, looked up): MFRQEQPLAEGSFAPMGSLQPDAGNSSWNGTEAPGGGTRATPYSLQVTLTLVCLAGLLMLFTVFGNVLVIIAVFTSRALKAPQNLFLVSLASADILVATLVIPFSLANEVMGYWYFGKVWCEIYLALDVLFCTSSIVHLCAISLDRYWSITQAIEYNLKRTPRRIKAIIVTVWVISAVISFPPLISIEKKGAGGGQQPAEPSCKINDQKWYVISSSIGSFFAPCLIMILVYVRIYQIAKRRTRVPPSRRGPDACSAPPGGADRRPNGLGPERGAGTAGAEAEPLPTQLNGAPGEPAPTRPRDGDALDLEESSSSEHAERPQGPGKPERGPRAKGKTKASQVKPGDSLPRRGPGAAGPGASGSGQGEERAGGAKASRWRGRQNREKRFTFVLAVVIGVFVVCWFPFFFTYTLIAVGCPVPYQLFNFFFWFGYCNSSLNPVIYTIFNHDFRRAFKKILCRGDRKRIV
# Sequence of mouse Cholecystokinin, CCK2 Receptor (CCKB), Cckbr (gene 12426) (P56481 whole entry, looked up): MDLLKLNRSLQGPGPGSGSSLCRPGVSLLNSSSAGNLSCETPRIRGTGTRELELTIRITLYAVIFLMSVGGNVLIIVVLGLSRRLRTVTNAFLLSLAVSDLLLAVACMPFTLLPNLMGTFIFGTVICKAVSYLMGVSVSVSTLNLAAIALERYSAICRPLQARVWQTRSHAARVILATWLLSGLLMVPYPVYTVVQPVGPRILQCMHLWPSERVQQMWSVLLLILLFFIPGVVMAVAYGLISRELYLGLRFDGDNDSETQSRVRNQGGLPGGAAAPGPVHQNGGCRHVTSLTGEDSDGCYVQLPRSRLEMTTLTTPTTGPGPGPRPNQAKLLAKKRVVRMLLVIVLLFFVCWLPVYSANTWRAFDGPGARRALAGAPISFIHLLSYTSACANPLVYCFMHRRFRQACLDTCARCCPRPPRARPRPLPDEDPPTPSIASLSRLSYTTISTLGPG
structure (smiles),measurement,setting,value
C#CCOS(=O)OC1CCCCC1Oc1ccc(C(C)(C)C)cc1 (configuration not stated),outcome,[1],inactive
same,outcome,[2],inactive
CCCCOC(=O)c1ccccc1C(=O)OCCCC,outcome,[3],inactive
COc1nc(C)nc(NC(=O)NS(=O)(=O)c2ccccc2Cl)n1,outcome,[1],inactive
CCCCC(CC)COC(=O)c1ccccc1C(=O)OCC(CC)CCCC (configuration not stated),outcome,[4],inactive
COC(=O)N(OC)c1ccccc1COc1ccn(-c2ccc(Cl)cc2)n1,AC50,[5],879 nM (active)
Cc1c(F)c(F)c(COC(=O)C2C(/C=C(\Cl)C(F)(F)F)C2(C)C)c(F)c1F (configuration not stated),outcome,[3],inactive
CCNc1nc(Cl)nc(NCC)n1,outcome,[6],inactive
COC(=O)C(C)Oc1ccc(Oc2ccc(Cl)cc2Cl)cc1 (configuration not stated),outcome,[1],inactive
same,outcome,[4],inactive
C=CCC1=C(C)[C@@H](OC(=O)[C@@H]2[C@@H](C=C(C)C)C2(C)C)CC1=O,AC50,[7],19.9 µM (active)
same,AC50,[4],25 µM (active)
same,outcome,[8],inactive
COc1nc(NC(C)C)nc(NC(C)C)n1,outcome,[8],inactive
Fc1ccc(Oc2ccnc3cc(Cl)cc(Cl)c23)cc1,outcome,[4],inactive
same,outcome,[9],inactive
same,outcome,[10],inactive
CO/C=C(/C(=O)OC)c1ccccc1Oc1cc(Oc2ccccc2C#N)ncn1,AC50,[11],7.95 µM (active)
same,outcome,[11],inactive
same,outcome,[7],inactive
same,AC50,[4],13.9 µM (active) and 15.7 µM (active)
same,outcome,[5],inactive
same,outcome,[12],inactive
same,outcome,[13],inactive
OC(c1ccc(Cl)cc1)(c1cncnc1)c1ccccc1Cl (configuration not stated),AC50,[11],12.5 µM (active)
CCCCNC(=O)OCC#CI,AC50,[11],13.3 µM (active)
same,outcome,[11],inactive
same,outcome,[14],inactive
same,AC50,[5],9.57 µM (active) and 6.68 µM (active)
same,AC50,[13],13.7 µM (active) and 25 µM (active)
CCCN(CCC)c1c([N+](=O)[O-])cc(S(N)(=O)=O)cc1[N+](=O)[O-],outcome,[12],inactive
CC1COC(Cn2cncn2)(c2ccc(Oc3ccc(Cl)cc3)cc2Cl)O1 (configuration not stated),AC50,[5],1880 nM (active)
same,outcome,[13],inactive
same,AC50,[15],2.28 µM (active)
CCc1nn(C)c(C(=O)NCc2ccc(C(C)(C)C)cc2)c1Cl,outcome,[4],inactive
CS/C(C)=N/OC(=O)N(C)SN(C)C(=O)O/N=C(\C)SC,outcome,[5],inactive
same,outcome,[8],inactive
